# The full data set covers some 7,900 targets. This sample favours those with a hit. About 0.6% of all pairs of compound and target were hits. A number with no mark means an inactive call.
# Compound: CC1=CC=C(C=C1)SC2=C3C=C(SC3=CN=C2)C(=O)N
# Experiment: log2 fold change, soluble protein after heating vs DMSO (PISA); higher = thermal stabilisation; K562 cells, 10 uM, 30 min; active = over 0.2 and 3.5 SD of the protein, either way, in both replicates (recomputed)
# Outline: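 Values are thermal stability changes relative to control samples and are taken from duplicates. They are stated as log2 fold changes. Before quantification by TMTpro 16plex LC-MS/MS with equalised channel sums, K562 cells at 2×10^6 cells/mL were treated with 10 μM compound for 30 min, heated in aliquots for 3 min across 48°C-58°C, pooled, extracted in PBS with 0.5% NP-40 at 4°C, and centrifuged at 21,000xg for 90 min to give the soluble supernatant.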
# Sequence of UniProt P23276 (P23276 whole entry, looked up): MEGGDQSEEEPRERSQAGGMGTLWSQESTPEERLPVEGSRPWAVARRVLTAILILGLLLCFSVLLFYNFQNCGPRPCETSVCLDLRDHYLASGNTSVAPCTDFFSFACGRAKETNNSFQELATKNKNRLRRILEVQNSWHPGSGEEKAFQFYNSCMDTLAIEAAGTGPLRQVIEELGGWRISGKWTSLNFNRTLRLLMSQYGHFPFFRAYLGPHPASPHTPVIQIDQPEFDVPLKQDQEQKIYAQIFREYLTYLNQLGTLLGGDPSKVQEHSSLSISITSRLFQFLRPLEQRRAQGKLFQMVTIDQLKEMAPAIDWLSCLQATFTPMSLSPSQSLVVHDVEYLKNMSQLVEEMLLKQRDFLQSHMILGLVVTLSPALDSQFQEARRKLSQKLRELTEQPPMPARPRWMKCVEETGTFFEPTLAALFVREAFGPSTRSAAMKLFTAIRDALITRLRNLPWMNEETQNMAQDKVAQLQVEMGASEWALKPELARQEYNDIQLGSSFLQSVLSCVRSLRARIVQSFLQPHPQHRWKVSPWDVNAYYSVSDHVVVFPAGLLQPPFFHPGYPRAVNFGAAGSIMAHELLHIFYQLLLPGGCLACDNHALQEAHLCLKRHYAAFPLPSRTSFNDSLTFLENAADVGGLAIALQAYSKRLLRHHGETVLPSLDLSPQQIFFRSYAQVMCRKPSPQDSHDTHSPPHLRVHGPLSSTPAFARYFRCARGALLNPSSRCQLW
# Sequence of UniProt Q14676 (Q14676 whole entry, looked up): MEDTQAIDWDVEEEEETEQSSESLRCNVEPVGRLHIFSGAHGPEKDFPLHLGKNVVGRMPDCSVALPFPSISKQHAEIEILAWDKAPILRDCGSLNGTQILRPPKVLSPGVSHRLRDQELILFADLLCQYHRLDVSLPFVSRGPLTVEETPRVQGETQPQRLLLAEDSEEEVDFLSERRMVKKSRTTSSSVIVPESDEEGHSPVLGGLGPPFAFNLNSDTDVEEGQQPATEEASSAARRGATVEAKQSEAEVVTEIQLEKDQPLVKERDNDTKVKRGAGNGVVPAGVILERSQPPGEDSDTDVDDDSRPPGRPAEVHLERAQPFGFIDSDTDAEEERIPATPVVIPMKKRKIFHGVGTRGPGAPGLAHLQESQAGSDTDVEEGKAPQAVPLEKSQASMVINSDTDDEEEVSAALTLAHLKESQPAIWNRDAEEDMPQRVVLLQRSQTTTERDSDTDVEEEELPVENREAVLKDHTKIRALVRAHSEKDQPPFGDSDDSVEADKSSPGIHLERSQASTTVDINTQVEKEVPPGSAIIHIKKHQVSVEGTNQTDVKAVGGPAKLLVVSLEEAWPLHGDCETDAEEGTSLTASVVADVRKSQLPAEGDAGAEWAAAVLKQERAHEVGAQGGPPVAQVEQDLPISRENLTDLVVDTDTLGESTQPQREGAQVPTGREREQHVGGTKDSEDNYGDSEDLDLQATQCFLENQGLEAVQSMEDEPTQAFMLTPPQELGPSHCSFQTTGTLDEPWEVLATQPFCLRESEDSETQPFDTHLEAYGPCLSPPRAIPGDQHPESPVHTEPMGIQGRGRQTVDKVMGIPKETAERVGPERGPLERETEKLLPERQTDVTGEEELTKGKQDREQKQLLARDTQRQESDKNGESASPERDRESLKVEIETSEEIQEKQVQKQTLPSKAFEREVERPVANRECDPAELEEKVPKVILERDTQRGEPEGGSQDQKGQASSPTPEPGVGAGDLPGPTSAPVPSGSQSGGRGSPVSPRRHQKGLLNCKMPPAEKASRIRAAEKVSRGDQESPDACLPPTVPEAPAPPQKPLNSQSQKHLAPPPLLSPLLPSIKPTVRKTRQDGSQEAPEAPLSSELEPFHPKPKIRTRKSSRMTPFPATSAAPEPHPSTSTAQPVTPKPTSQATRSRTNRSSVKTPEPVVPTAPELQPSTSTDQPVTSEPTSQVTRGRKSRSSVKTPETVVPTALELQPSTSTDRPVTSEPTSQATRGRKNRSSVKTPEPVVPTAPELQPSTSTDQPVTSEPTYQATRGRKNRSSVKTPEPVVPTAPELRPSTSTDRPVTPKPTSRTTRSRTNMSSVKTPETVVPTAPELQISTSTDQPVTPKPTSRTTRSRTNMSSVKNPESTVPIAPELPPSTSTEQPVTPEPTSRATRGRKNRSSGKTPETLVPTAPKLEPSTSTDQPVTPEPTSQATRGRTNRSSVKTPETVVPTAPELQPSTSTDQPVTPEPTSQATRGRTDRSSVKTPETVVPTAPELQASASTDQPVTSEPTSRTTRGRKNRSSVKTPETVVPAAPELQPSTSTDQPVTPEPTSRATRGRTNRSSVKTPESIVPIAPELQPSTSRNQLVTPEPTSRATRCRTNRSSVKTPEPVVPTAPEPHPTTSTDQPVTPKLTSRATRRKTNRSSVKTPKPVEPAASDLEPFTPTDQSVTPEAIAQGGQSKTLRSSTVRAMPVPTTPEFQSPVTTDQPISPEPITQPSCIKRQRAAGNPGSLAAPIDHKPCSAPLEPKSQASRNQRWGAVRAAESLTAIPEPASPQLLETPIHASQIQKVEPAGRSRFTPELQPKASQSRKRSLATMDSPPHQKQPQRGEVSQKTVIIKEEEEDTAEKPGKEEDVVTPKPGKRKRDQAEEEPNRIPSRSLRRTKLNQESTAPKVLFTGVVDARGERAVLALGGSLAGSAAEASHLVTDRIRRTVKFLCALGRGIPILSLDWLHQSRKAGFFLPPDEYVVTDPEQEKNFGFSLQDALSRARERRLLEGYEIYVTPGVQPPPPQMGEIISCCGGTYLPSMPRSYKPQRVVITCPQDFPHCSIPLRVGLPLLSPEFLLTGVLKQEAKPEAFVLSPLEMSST
# Sequence of UniProt Q9H0C8 (Q9H0C8 whole entry, looked up): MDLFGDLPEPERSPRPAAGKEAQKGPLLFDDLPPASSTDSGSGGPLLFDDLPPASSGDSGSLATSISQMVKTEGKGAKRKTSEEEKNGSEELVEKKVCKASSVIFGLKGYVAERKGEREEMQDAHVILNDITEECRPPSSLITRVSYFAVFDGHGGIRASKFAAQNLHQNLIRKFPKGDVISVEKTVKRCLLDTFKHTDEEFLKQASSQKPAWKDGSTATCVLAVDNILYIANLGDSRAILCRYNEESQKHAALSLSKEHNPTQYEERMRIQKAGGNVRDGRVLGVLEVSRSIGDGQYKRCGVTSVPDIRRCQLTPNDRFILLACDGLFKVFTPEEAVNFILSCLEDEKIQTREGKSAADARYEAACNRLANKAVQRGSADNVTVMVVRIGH
# Sequence of UniProt Q9H6V9 (Q9H6V9 whole entry, looked up): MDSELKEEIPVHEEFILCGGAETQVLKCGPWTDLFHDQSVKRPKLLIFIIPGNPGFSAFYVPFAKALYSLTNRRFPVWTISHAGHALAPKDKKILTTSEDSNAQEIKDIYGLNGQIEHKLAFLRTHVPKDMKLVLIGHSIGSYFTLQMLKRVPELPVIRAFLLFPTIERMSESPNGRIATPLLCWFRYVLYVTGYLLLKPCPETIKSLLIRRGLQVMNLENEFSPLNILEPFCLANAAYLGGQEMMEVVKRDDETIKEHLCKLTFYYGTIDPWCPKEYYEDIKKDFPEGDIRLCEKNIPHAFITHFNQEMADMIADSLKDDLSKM
# Sequence of UniProt P22692 (P22692 whole entry, looked up): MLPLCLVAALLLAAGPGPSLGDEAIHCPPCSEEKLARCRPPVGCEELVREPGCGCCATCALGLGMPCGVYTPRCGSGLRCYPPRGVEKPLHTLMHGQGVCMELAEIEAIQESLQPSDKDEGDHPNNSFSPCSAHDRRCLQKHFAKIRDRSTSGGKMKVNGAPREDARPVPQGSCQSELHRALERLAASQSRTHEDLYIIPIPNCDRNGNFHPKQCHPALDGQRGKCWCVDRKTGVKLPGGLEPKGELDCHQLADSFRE
# Sequence of UniProt Q9H0B6 (Q9H0B6 whole entry, looked up): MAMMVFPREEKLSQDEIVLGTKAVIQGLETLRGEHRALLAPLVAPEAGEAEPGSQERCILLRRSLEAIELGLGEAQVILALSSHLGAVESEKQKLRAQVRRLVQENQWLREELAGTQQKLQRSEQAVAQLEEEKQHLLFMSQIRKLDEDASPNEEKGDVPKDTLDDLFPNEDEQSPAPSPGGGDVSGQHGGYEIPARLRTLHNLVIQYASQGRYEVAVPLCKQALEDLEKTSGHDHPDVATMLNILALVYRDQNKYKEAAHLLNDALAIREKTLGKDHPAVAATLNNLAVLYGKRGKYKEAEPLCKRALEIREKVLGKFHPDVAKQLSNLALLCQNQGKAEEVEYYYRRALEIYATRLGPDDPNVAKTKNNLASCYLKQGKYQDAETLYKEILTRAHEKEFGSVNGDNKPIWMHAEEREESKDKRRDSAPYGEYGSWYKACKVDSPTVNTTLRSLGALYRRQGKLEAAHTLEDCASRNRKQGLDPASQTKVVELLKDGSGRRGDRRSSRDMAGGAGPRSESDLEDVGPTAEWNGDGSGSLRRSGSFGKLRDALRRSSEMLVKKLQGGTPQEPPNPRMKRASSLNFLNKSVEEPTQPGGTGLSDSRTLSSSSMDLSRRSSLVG
# Sequence of UniProt P07948 (P07948 whole entry, looked up): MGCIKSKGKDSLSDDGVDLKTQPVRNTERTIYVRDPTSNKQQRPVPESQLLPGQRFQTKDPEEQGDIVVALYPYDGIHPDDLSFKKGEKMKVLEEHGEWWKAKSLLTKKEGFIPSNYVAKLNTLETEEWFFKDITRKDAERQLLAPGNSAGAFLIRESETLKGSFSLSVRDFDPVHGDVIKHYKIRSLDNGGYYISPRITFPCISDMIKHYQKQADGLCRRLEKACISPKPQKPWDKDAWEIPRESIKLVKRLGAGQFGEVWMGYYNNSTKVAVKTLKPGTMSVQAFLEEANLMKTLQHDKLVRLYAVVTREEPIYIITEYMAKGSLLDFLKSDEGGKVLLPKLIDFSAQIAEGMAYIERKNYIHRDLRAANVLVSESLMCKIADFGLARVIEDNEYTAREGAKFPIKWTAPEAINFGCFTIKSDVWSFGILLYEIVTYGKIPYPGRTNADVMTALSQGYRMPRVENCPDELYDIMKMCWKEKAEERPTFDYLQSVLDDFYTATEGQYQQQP
row,Target,log2 fold change
1,LTV1 (UniProt Q96GA3),-0.04
2,LEMD3 (UniProt Q9Y2U8),-0.005
3,LMNA (UniProt P02545),-0.026
4,MDC1 (UniProt Q14676),-0.013
5,MED16 (UniProt Q9Y2X0),-0.046
6,ILF2 (UniProt Q12905),-0.031
7,ITIH4 (UniProt Q14624),0.135
8,ITPRIP (UniProt Q8IWB1),-0.01
9,LYN (UniProt P07948),-0.036
10,IGFBP4 (UniProt P22692),0.026
11,MAP2K2 (UniProt P36507),0.009
12,KRAS isoform 2 (UniProt P01116),-0.023
13,LMBRD2 (UniProt Q68DH5),0.043
14,LDAH isoform 2 (UniProt Q9H6V9),0
15,LMNB2 (UniProt Q03252),-0.025
16,IMMT isoform 2 (UniProt Q16891),-0.05
17,ILKAP (UniProt Q9H0C8),0.072
18,KEL (UniProt P23276),0.117
19,LTO1 (UniProt Q8WV07),-0.021
20,KLC2 (UniProt Q9H0B6),0.021
21,MAPK8 isoform 3 (UniProt P45983),-0.015
22,KCTD10 (UniProt Q9H3F6),-0.025
23,MED17 (UniProt Q9NVC6),-0.186

# Source: the supplement of paper PMC10849652
